Screening results deposited in PubChem BioAssay by several laboratories.
The list is not random: actives were taken first. Their share in the collection is about 2.9%.
Mtb hypoxia inh = reduces hypoxia-regulated biosensor signal in M. tuberculosis; M. tuberculosis hypoxia-regulated fluorescent reporter, fluorescence; fluorescence inhibition, % (concentration not given with the values); 0.1% of 300,000 active; AID 1159583; in the data active means fluorescence inhibition mostly above about 23%, no sharp cut-off; inactive means mostly below about 17%
BioA inh = blocks M. tuberculosis BioA enzyme activity; purified M. tuberculosis BioA enzyme, plate reader; inhibition, % at 9.99 µM; 0.096% of 360,000 active; in the data active means inhibition above about 40%
FadD28 binding = M. tuberculosis FadD28 bisubstrate binding inhibition; 0.22% of 360,000 active; FadD28 bisubstrate probe binding, fluorescence polarization; inhibition, % at 12.5 µM; in the data active means inhibition above about 8.5%, passing the limit was not always enough
GDH-TPI counter-1 = inhibits GDH-TPI coupling enzymes, artifact for Mtb FBA screen; GDH-TPI coupled enzyme counterscreen, NADH absorbance; inhibition, % at 4.8 µM; 1.2% of 360,000 active; AID 588335; in the data active means inhibition above about 30%;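 further: 0% = DMSO wells and 100% = wells lacking the enzyme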
Mtb FBA inh = Mtb fructose-bisphosphate aldolase inhibition | P9WQA3 | purified M. tuberculosis FBA, fluorescence read-out | inhibition, % at 1 µM | 2.3% of 360,000 active | AID 588726;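 further: 0% = vehicle and 100% = reference inhibitor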
Target sequence (P9WQA3 whole entry, looked up): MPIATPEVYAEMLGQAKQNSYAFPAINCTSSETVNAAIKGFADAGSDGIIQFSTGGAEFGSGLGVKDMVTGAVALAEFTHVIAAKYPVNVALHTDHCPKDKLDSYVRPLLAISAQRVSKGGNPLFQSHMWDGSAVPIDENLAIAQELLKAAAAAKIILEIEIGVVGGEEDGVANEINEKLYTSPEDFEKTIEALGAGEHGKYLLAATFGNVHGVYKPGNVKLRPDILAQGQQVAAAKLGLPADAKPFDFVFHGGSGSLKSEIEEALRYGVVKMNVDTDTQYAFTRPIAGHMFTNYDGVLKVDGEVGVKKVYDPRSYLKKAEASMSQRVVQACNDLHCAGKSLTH
Mtb FBA inh conf = Mtb FBA inhibition, confirmed; purified M. tuberculosis FBA, fluorescence read-out; 78% of 5,600 active; shares compounds with Mtb FBA inh; inhibition, % at 1 µM; AID 651616;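 further: 0% = vehicle wells and 100% = reference inhibitor wells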
GDH-TPI counter-2 = counter-screen for M. tuberculosis FBA inhibitors: GDH-TPI coupled enzyme inhibition. shares compounds with Mtb FBA inh. 81% of 5,600 active. inhibition, % at 1 µM. GDH-TPI coupled enzyme counterscreen, fluorescence; in the data active means inhibition above about 10%
Starred values were filed as active, the others as inactive; . = no result shown; + = active, no number; ! = a repeat was not active. Unless noted, no stated cut-off is given here; in the data, active means inhibition above about 27%; inactive means the rest.

SMILES	Mtb hypoxia inh	BioA inh	FadD28 binding	GDH-TPI counter-1	Mtb FBA inh	Mtb FBA inh conf	GDH-TPI counter-2
CCN1CCN(S(=O)(=O)c2ccc3c4c(cccc24)C(=O)N3CC)CC1	3.8	1.7	0.8	1.3	29.2*	158.0*	149.4*
CCOC(=O)c1cc(-c2ccccc2)sc1NC(=O)C(C)C	-4.8	.	-2.2	1.1	36.8*	125.3*	112.7*
O=C1CCCCC=CCC(CC(=O)N(CCO)Cc2ccccc2)C(=O)N2CCCC2CO1 (stereo not given)	19.3	.	.	.	.	.	.
Nc1ccccc1C(=O)NCc1ccc(Cl)cc1	10.4	0.2	0.3	11.1	49.4*	160.5*	139.0*
CCOC(=O)c1sc2nc(C)nc(NCc3ccc(Cl)cc3)c2c1C	10.7	-0.8	0.2	7.3	17.8	.	.
COc1cc(CNc2ncnc3c2[nH]c2ccc(C)cc23)cc(OC)c1	14.4	-0.3	-1.7	4.8	35.4*	-5.3	-0.5
NC(=O)c1cc2ccccc2oc1=NNC(=O)c1ccco1	5.8	.	.	.	.	.	.
COc1cc2c(OC)cccc2cc1C(=O)O	9.4	-0.6	-0.4	10.8	65.0*	+	+
C=CCC(CC(=O)NC(CO)Cc1ccccc1)C(=O)NC(COC(=O)C(CC=C)Cc1ccc(F)cc1)Cc1ccccc1 (stereo not given)	38.1*!	.	.	.	.	.	.
CCCNC(=O)[C@@H]1N[C@@H]2c3ccc(C4=CCCC4)c(=O)n3C[C@@H]2[C@H]1CO	.	-0.2	.	.	.	.	.
C[C@@H]1CN([C@@H](C)CO)C(=O)c2cc(NC(=O)NC3CCCCC3)ccc2O[C@@H]1CN(C)C(=O)Nc1ccccc1	.	-0.9	.	.	.	.	.
CN(C)c1ccc(NC(=O)Nc2ccc3c(c2)c(=O)n(C)n3Cc2ccc(Cl)cc2)cc1	.	0.3	-1.5	10.6	7.1	.	.
COc1ccc2c(C)cc(N3CCOCC3)nc2c1	.	0.3	-2.0	6.9	12.0	.	.
Cc1c(Nc2c3ccccc3nc3ccccc23)c(=O)n(-c2ccccc2)n1C	-0.4	.	-1.3	6.4	108.8*	-2.1	-0.6
CC(C)C(C(=O)NC(C)(C)C)N1C(=O)c2ccccc2C1=O (stereo not given)	15.6	-4.4	-4.2	3.4	0.9	.	.
O=C(N=Nc1c(O)[nH]c2ccc(Br)cc12)c1ccccc1-n1cccc1	23.6	-3.6	-1.9	14.3	-2.3	.	.
CNC(=O)C1(C)Cc2c(-c3ccc4c(c3)OCO4)ccnc2O1 (stereo not given)	.	0.1	-0.6	2.2	49.1*	+	+
O=C(C[C@@H]1C[C@H]2c3cc(NC(=O)NC4CCCC4)ccc3O[C@H]2[C@H](CO)O1)NCc1ccncc1	.	0.3	.	.	.	.	.
Cc1ccc2[nH]c(-c3cccc(N)c3)cc2c1	7.2	-1.2	-5.8	9.1	43.5*	151.5*	128.5*
CC(=O)NCCNc1nc2cc(-c3ccc4c(ccn4C)c3)sc2c(=O)n1C	.	-0.5	-2.7	10.6	32.8*	78.0*	83.1*
Cc1ccc2nc(-c3ccc(NC(=O)CNC4CC4)cc3)sc2c1	16.5	.	-2.4	14.4	27.7*	48.1*	39.0*
CN1CCN(c2ccc(CNC(=O)C3(C)Cc4c(-c5ccc6c(c5)OCO6)ccnc4O3)cc2)CC1 (stereo not given)	.	-0.1	-4.1	-12.8	32.6*	121.2*	102.5*
C[C@H](CO)N1C[C@H](C)[C@@H](CN(C)S(=O)(=O)c2cn(C)cn2)Oc2ccc(NC(=O)CCN3CCOCC3)cc2CC1=O	.	-4.9	.	.	.	.	.
Cc1ccc(S(=O)(=O)N(C)C[C@H]2OCCCC[C@@H](C)Oc3ccc(NS(C)(=O)=O)cc3C(=O)N([C@H](C)CO)C[C@H]2C)cc1	.	1.0	.	.	.	.	.
CN1c2ccc(-c3cccc(F)c3)cc2[C@@H]2[C@@H](CCN2C(=O)Cc2ccccc2)[C@H]1CO	.	7.8	.	.	.	.	.
SMILES	Mtb hypoxia inh	BioA inh	FadD28 binding	GDH-TPI counter-1	Mtb FBA inh	Mtb FBA inh conf	GDH-TPI counter-2
COc1ccc(-c2nc3ccccc3s2)cc1NC(C)=O	10.0	.	-2.7	39.0*	72.7*	138.3*	117.7*
O=C(NNC(=O)c1ccc(NC(=O)c2ccccc2)cc1)c1ccc(F)cc1	8.0	-1.2	-4.5	0.3	-2.4	.	.
CNc1nc(-c2ccc3c(c2)CCN3C(=O)c2ccc(F)cc2)cs1	-7.1	-1.1	0.2	6.5	6.2	.	.
CNC(=O)c1ccc(-c2ccccc2)s1	.	-0.2	-2.8	5.2	28.3*	78.3*	52.9*
CCCCn1c(=NC(=O)c2cccnc2)c(C(=O)OCC)cc2c(=O)n3ccccc3nc21	-85.3	-0.9	-3.9	-11.6	55.5*	133.7*	90.8*
CCCCC(=O)Nc1ccc2c(c1)nc1n2CCOC1	-16.1	0.4	-4.1	-1.4	1.9	.	.
O=C(NN=Cc1ccc(O)c([N+](=O)[O-])c1)C(O)(c1ccccc1)c1ccccc1	12.9	.	.	.	.	.	.
Nc1ccccc1C(=O)NCC1(c2ccccc2)CCCC1	9.2	-0.6	-3.8	-17.1	33.2*	159.7*	128.0*
Cc1[nH]nc2c1C(c1ccc(F)cc1)C1=C(CC(C)(C)CC1=O)N2 (stereo not given)	2.1	.	-1.8	6.2	33.9*	56.3*	42.9*
COc1cccc(C(O)c2ncc(-c3cccc4ccccc34)[nH]2)c1 (stereo not given)	.	2.1	-4.7	-12.5	47.8*	56.0*	46.6*
COC(=O)C1=C(c2cccc(C#N)c2)CC2CCC1N2C(=O)N1CCC(C)CC1 (stereo not given)	6.5	.	.	.	.	.	.
Nc1ccccc1NC(=O)c1ccccc1N	4.7	2.0	-3.1	7.0	61.4*	100.7*	87.1*
Cc1cccn2c(=O)c3cc(C(=O)NCCC4=CCCCC4)n(C)c3nc12	10.2	0.0	-2.8	5.6	12.1	.	.
CN1C[C@@H]2[C@H](c3ccccc31)[C@@H](CO)N2C(=O)Nc1ccc(F)cc1	.	3.3	.	.	.	.	.
C=C1c2cc(OC)ccc2NC(=O)N1CC	.	-1.1	-0.4	12.8	34.3*	3.2	2.0
Nc1c(C(=O)NCC2CCCO2)c2nc3ccccc3nc2n1-c1ccccc1 (stereo not given)	.	-1.6	-0.9	7.7	108.4*	87.4*	72.6*
O=C(CCN1CCCCC1)N[C@H]1CC[C@H](CCNC(=O)c2cc(Cl)cc(Cl)c2)O[C@H]1CO	.	-0.6	.	.	.	.	.
COc1ccc(C=NNC(=O)c2ccccc2F)cc1CN1CCN(c2ccc(F)cc2)CC1	-13.5	.	.	.	.	.	.
CC1=CC(c2ccccc2)n2nc(N)nc2N1 (stereo not given)	17.0	0.1	-2.5	5.9	53.5*	39.7*	36.6*
Nc1ccc2c(c1)nnn2-c1ccccc1	5.3	1.7	-1.6	-7.2	30.6*	190.3*	151.6*
Cn1c(=O)n(Cc2ccc(F)cc2)c(=O)c2c1nc1n2CCCN1C1CCCCC1	.	-0.7	-3.2	1.2	29.2*	153.6*	147.3*
CCCC(=O)Nc1nc2ccc(OCC)cc2s1	1.3	-0.9	-1.5	1.4	3.1	.	.
O=C(c1cccc(-c2cccc3nccn23)c1)N1CCOCC1	.	-1.0	-0.7	7.5	9.4	.	.
